# In PubChem BioAssay (NCATS):
# Results filed as inconclusive are left out. A call without a number means that no potency is given here. Calls of active or inactive are those of the source. Calls follow the shape of the dose curve; as a rule, active = well fitted inhibition curve with a large enough effect; inconclusive = small, poorly fitted or top-dose-only effect; inactive = flat fitted curve, though single readings scatter.
# Target: Calcium and integrin-binding protein 1 (Homo sapiens) (UniProt Q99828)
# Test: Primary qHTS for Identification of Calcium Integrin Binding Protein 1 (CIB1) Competitor (AID 1508620);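 also: GST tagged CIB1 binding a fluorescein labelled alphaIIb integrin peptide tracer; top concentration of the series differs between compounds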
# Conditions: CIB1-GST / FITC-alphaIIb peptide fluorescence polarization; series mostly up to 114 µM
# Outline: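 Fluorescence polarization competition: CIB1-GST (1 uM final) preincubated with compound 15 min at room temperature, then FITC-labeled alphaIIb peptide (100 nM final) added for another 15 min. Polarization read at Ex 480/Em 540.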
# Sequence of Calcium and integrin-binding protein 1 (Homo sapiens) (Q99828 whole entry, looked up): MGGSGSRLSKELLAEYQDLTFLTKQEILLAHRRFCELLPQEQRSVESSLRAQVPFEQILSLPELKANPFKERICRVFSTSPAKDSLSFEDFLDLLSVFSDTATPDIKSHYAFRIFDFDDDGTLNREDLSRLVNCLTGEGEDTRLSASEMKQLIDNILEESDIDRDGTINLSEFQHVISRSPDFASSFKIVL
row,Structure (SMILES),Potency
1,CN1C(=O)CCc2cc(S(=O)(=O)Nc3ccc(Cl)c(Cl)c3)ccc21,inactive
2,O=[S+]([O-])(c1ccc2c(c1)OCCO2)N1CCN([S+](=O)([O-])c2ccc(F)cc2Cl)CC1,inactive
3,FC(F)(F)c1cc(-c2ccc(CNc3nc(C4CCCC4)nc4ccccc34)cc2)ccn1,inactive
4,CN(CC1CCCO1)c1ncnc2ccc(-c3ccc4c(c3)OCO4)cc12 (configuration not stated),inactive
5,O=C(Nc1nnc(-c2ccncc2)s1)Nc1ccc(Cl)cc1F,inactive
6,O=C(c1ccccc1)N1CCN(c2nc(-c3cccs3)nc3ccccc23)CC1,inactive
7,O=C(CSc1nnc(-c2cccc(S(=O)(=O)N3CCCC3)c2)n1-c1ccccc1)Nc1ccc(Cl)cc1,inactive
8,N#CC1=C(Nc2nc3ccccc3o2)OC2=C(C(=O)CCC2)C1c1[nH]ncc1Cl (configuration not stated),inactive
9,Cn1nnnc1Sc1ncnc2scc(-c3cccc(C#N)c3)c12,inactive
10,CS(=O)(=O)c1ccc(C(=O)OCC(=O)N2CCN(Cc3ccccc3)CC2)cc1[N+](=O)[O-],inactive
11,Cc1ccc(-c2ccc(=O)n(CC(=O)NCCCN(C)C)n2)cc1,inactive
12,O=C(Nc1ncc(Cc2ccc(C(F)(F)F)cc2)s1)c1ccc(-c2cccnc2)o1,inactive
13,Cc1cnc(-c2ccccc2C(C)C)nc1NCc1cccnc1,inactive
14,Cc1cc(NC(=O)Nc2nnc(-c3cccnc3)s2)ccc1F,inactive
15,Cc1ccc(CN(C)c2ncnc3ccc(-c4ccc(C#N)n4C)cc23)o1,inactive
16,O=C(CSc1ccccc1)Nc1nnc(COc2ccc(Cl)cc2)s1,inactive
17,COc1cccc(-c2ccc(CNc3ccc(N4CCN(C(=O)OC(C)(C)C)CC4)cc3)o2)c1,inactive
